# Test results from the supplement of paper PMC10338343.
# ± gives the standard deviation.
# Legend:
# [1] = system: MILI (PIWIL2) piRISC loaded with piRNA #1 (26 nt); test: pre-steady-state target cleavage rate (min^-1); guide: piRNA #1 5'p-UGAGGUAGUAGGUUGUAUAGUAUCCA; higher = faster piRNA-guided slicing of the target; conditions: auxiliary factor: 500 nM mouse GTSF1
# Method in brief: (§1)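 Cleave-'n-Seq: a transcribed, DNA-blocked target RNA library (0.1 nM) was mixed with 1 nM active affinity-purified piRISC carrying one synthetic guide, with or without 500 nM GTSF1 partner protein, in HEPES–potassium acetate buffer at 33 °C for 0–8 or 0–960 min. Uncleaved targets were sequenced and normalised to depth and to weakly complementary targets. Three trials were pooled, and k3 was capped at 0.0001 min^-1. The pre-steady-state cleavage rate came from a burst-and-steady-state fit.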
# [2] = system: EfPiwi piRISC loaded with piRNA #1 (26 nt); test: pre-steady-state target cleavage rate (min^-1); auxiliary factor: 500 nM Ephydatia muelleri Gtsf1; guide: piRNA #1 5'p-UGAGGUAGUAGGUUGUAUAGUAUCCA; MIWI and MILI are mouse PIWI proteins and EfPiwi is from a freshwater sponge; tags in brackets are library labels; higher = faster piRNA-guided slicing of the target
# Method in brief: as §1
Sequence,pre-steady-state target cleavage rate [1],pre-steady-state target cleavage rate [2]
GGAGUGGAAACUAUACAUCCUACUACCUCA,0.275 ± 0.024,0.0101 ± 0.0045
GGAGACCAUACUUAUACAACCUACUACCUCA,0.132 ± 0.016,0.0757 ± 0.028
GGAGAGGAACUAUACAACCUACUACCUCA,0.167 ± 0.013,0.00746 ± 0.0049
GGAGACCAUACUAUACAACCUACUGCCUCA,0.139 ± 0.015,0.00606 ± 0.0025
GGAGUCGAUACUAUACAACCUAGUACCUCA,0.0166 ± 0.0031,0.00334 ± 0.0014
GGAGACCUAACUAUACAACGUACUUCCUCA,0.0215 ± 0.0078,0.00713 ± 0.0049
GGAGUGGAUACAAUACAACCUACUACCACA,0.111 ± 0.0093,0.00323 ± 0.0018
GGAGUGGAUUGUAUACAACCUACUACCUCA,0.151 ± 0.0098,0.00594 ± 0.0037
GGAGAGGAUACAUUACAACCUACUACCUCA,0.148 ± 0.012,0.007 ± 0.0035
GGAGACGAUACUAUACAACCUACUUCCUGA,0.00812 ± 0.005,0.00342 ± 0.002
GGAGACCAUACUAUACAUCCUACUUCCUCA,0.176 ± 0.03,0.00272 ± 0.0026
GGAGAGGAUACUAUACAAGCUUCUACCUCA,0.0253 ± 0.0037,0.0045 ± 0.0024
GGAGAGGAAACUAUACAACCUACUAGCUCA,0.0535 ± 0.019,0.00276 ± 0.0019
GGAGUGGAUACUAUACAACUACUACCUCA,0.0608 ± 0.0047,0.00835 ± 0.0039
GGAGACCAUACUAUACAACCUACUACCUACA,0.16 ± 0.018,0.00527 ± 0.0031
GGAGAGGUUACUAUACAACCUACUACCUGA,0.0157 ± 0.0052,0.00474 ± 0.0019
GGAGACGAUACUAUACAACCUAGUUCCUCA,0.00516 ± 0.0038,0.00305 ± 0.0018
GGAGACCUAACAUACAACCUACUACCUCA,0.0208 ± 0.009,0.0097 ± 0.005
GGAGAGGAUACUAUAGAAGCUACUACCUCA,0.0647 ± 0.0095,0.00238 ± 0.0021
GGAGAGCAUACUAUACAACCUACUUCCUCA,0.0809 ± 0.025,0.00292 ± 0.0021

Sequence,pre-steady-state target cleavage rate [1],pre-steady-state target cleavage rate [2]
GGAGUGGAUACUAUACAACCAACUACGUCA,0.00435 ± 0.0018,0.00367 ± 0.0011
GGAGACGAUACUAUACUACCUACUACCUGA,0.167 ± 0.021,0.00446 ± 0.0021
GGAGACCUAUCUAAUACAACCUACUACCUCA,0.0342 ± 0.0069,0.00579 ± 0.004
GGAGACGAUACUAUAGAACCUUCUACCUCA,0.00459 ± 0.0021,0.00285 ± 0.0016
GGAGACCAUACUAUACAACCUACUACCCA,0.0934 ± 0.019,0.00453 ± 0.0028
GGAGACCUUACUAUACAACCUACUACGAGA,0.0846 ± 0.02,0.00452 ± 0.0025
GGAGAGGAUACUAUACAACCUACUACCCCA,0.119 ± 0.02,0.00713 ± 0.0022
GGAGUGGUUACUAUACAACCUUCUACCUCA,0.0099 ± 0.0024,0.00361 ± 0.0018
GGAGACGAUACUAUACUACCUACUACCUCA,0.2 ± 0.013,0.00925 ± 0.0032
GGAGAGGAUACUAUACAUCCUACAACCUCA,0.125 ± 0.024,0.00339 ± 0.0022
GGAGUGGAUAGUAUACAACCUACUACCUGA,0.0603 ± 0.014,0.00315 ± 0.0017
GGAGACCUAUCCUAUACAACCUACUACCUCA,0.106 ± 0.011,0.0903 ± 0.032
GGAGACCUAACUAUACAACCUACUACCACA,0.176 ± 0.038,0.00545 ± 0.0034
GGAGUGGAUAGUAUACAUCCUACUACCUCA,0.189 ± 0.017,0.00444 ± 0.0024
GGAGUGGAUAGCUAUACAACCUACUACCUCA,0.0528 ± 0.0074,0.00584 ± 0.0033
GGAGACGAUACUAAACAACCUUCUACCUCA,0.00978 ± 0.003,0.00427 ± 0.004
GGAGAGGAUACUAUACAAGCUACUACCUCA,0.143 ± 0.014,0.00667 ± 0.003
GGAGUGCAUACUAUACAACCAACUACCUCA,0.00672 ± 0.0023,0.00484 ± 0.0026
GGAGACGAAACUAUACUACCUACUACCUCA,0.132 ± 0.02,0.00498 ± 0.0023
GGAGACCAUACAAUACAUCCUACUACCUCA,0.209 ± 0.025,0.00484 ± 0.003

Sequence,pre-steady-state target cleavage rate [1],pre-steady-state target cleavage rate [2]
GGAGAGGAUACUAAACAUCCUACUACCUCA,0.276 ± 0.022,0.00524 ± 0.0024
GGAGACGAUACUAUACAUCCUAGUACCUCA,0.0834 ± 0.019,0.0031 ± 0.001
GGAGACCUAACUAUACAACCUACUACGAGA,0.0403 ± 0.019,0.00515 ± 0.0032
GGAGACCUAACUAUACAACCUACUACCUUA,0.12 ± 0.028,0.0211 ± 0.0092
GGAGAGGAUACAAUACAACGUACUACCUCA,0.0139 ± 0.003,0.00326 ± 0.002
GGAGACCUAACUACACAACCUACUACCUCA,0.166 ± 0.039,0.00487 ± 0.0033
GGAGACGAUACUAUACAACCAACUACCUCA,0.00952 ± 0.004,0.00552 ± 0.0017
GGAGUGGAAACUAUACAACCUACUACCUGA,0.105 ± 0.023,0.00283 ± 0.0023
GGAGACCAUACUAUACACCUACUACCUCA,0.0288 ± 0.0078,0.00694 ± 0.0042
GGAGAGGAUACUAUACAACCUACUACCACA,0.171 ± 0.017,0.00641 ± 0.0021
GGAGACCUAAUCUAUACAACCUACUACCUCA,0.11 ± 0.024,0.297 ± 0.099
GGAGACGAUACAAUACAACCUACUACCUCA,0.158 ± 0.012,0.0117 ± 0.0044
GGAGACCAUACUAUACAACCUACUACCCCA,0.156 ± 0.024,0.00577 ± 0.0028
GGAGACCUUACUAUACAAGCUACUAGCUCA,0.0972 ± 0.02,0.00451 ± 0.0043
GGAGACGAUACUAUCAACCUACUACCUCA,0.14 ± 0.012,0.0106 ± 0.0051
GGAGAGGAUACUAUAGAACCUUCUACCUCA,0.00389 ± 0.0026,0.003 ± 0.002
GGAGAGGAUACUUUACAACCAACUACCUCA,0.00433 ± 0.0019,0.00291 ± 0.0016
GGAGACCAUACAUACAACCUACUACCUCA,0.119 ± 0.023,0.0126 ± 0.0066
GGAGACCAUACUAUACAACCUAGUUCCUCA,0.0546 ± 0.018,0.00549 ± 0.0029
GGAGACCUAUGAAUACAACCUACAUACCUCA,0.00848 ± 0.0021,< 0.0001
